These results are taken from ChEMBL document CHEMBL3988442, “University of Dundee, Small-Polar-MMV Screening Library” (2021).

The whole screen tested about 38,000 compounds, of which about 1,200 (3.2%) showed an effect of 50% or more. The median lay at about -58%. The full list was thinned out, with strong results kept by preference.

This experiment deals with Plasmodium falciparum. Description: Calibr Malaria Delayed Death Assay SOP. The settings on record: concentration 4.99e-06 (unit not given; other assays of the set use mol/L). In kind it is functional, organism-based. Also on record: scale not given: in the data most compounds retested in dose-response had high values.
As to `CN(C)CCN1CCO[C@H]2CN(Cc3ccccn3)C[C@H]21.O=C(O)C(F)(F)F.O=C(O)C(F)(F)F.O=C(O)C(F)(F)F.O=C(O)C(F)(F)F`, the “Percent Effect” value is listed as 8.318%.

With `COCC1c2c(cnn2CC2CC2)CCN1Cc1cc(C)on1.O=C(O)C(F)(F)F.O=C(O)C(F)(F)F` (stereo not given), the “Percent Effect” value is given as -52.73%.

Turning to `NC(=O)C1CCN(c2ncccc2C(=O)N2CCc3ccccc32)C1` (stereo not given), the “Percent Effect” value is -5.535%.

Turning to `CC(=O)N1CCN(CCNS(=O)(=O)c2cc(F)cc(F)c2)CC1`, the “Percent Effect” value is -120.9%.

As for `N#Cc1cccc(OCCN2CCC(C(=O)N3CCOCC3)CC2)c1`, the “Percent Effect” value is given as -57.78%.

Take `COC(=O)c1c(C(F)(F)F)cnc(OC)c1Cl`: the “Percent Effect” value is recorded as -7.4%.

As to `O=C(CCCNC(=O)C1CCCO1)Nc1ccc(Cl)cc1` (stereo not given), the “Percent Effect” value is -38.58%.

On to `CC(C)N1CCO[C@@H]2CN(S(=O)(=O)c3cccs3)CC[C@@H]2C1.O=C(O)C(F)(F)F`, for which the “Percent Effect” value was found to be 50.24%.

For the molecule `Cn1cc(NC(=O)CNC(=O)N2CCN(c3cccc(Cl)c3)CC2)cn1`, the “Percent Effect” value is recorded as -19.66%.

Consider `CCN1Cc2nc(OC)c(CNC(=O)C3CCCN(C)C3)cc2C1=O` (stereo not given), for which the “Percent Effect” value is -47.23%.

Consider `Cc1ncccc1C(=O)Nc1cccc(OCC(F)F)n1`, for which the “Percent Effect” value is on record as -105.7%.

Consider `CC(C)=CCN1CCN(Cc2cccc(C)n2)CC1CCO` (stereo not given), for which the “Percent Effect” value is -53.69%.

For `O=C(CN1CCCC(c2ccn[nH]2)C1)Nc1nc2c(s1)CCC2` (stereo not given), the “Percent Effect” value was determined as 89.1%.

On to `Cc1cc(C2CCCN2CC(=O)N(CCC#N)c2ccccc2F)on1` (stereo not given), for which the “Percent Effect” value is -128.3%.

As to `Cl.NC(CC1CCCC1)c1ccccc1` (stereo not given), the “Percent Effect” value stood at 67%.

As to `CC(C)n1cnnc1CN(C)C(=O)Cn1ccc2ccccc2c1=O`, the “Percent Effect” value is reported as -90.48%.

Consider `CCCn1ncc2c(C(=O)NC(C)Cn3cccn3)cc(C3CC3)nc21` (stereo not given), for which the “Percent Effect” value is recorded as -124.5%.

In the case of `CCC1(CNCc2ncc[nH]2)CCCC1`, the “Percent Effect” value is recorded as 66.04%.

On to `CCn1ccc(-c2cc(C(=O)O)n3ncc(Cl)c3n2)n1`, for which the “Percent Effect” value came to -63.4%.

Turning to `FC(F)(F)c1ccnc(N2CCC(c3nccn3CC3CC3)CC2)n1`, the “Percent Effect” value is -11.94%.

In the case of `Cl.c1cc(OCc2ccc3c(c2)OCO3)ccc1CNC1CC1`, the “Percent Effect” value was -194.6%.

As to `c1ccc(-c2cc(CN3C[C@H]4CC[C@H]3C4)on2)cc1`, the “Percent Effect” value was 2.742%.

Take `COc1ncccc1C(=O)N1CC[C@H]2C[C@H](c3noc(C)n3)O[C@@H]2C1`: the “Percent Effect” value was -68.36%.

As for `CCc1nc(C2CCCN2CC(=O)Nc2cc(C)nn2C)no1` (stereo not given), the “Percent Effect” value was -146.1%.

As to `CC[C@H]1CN2CC[C@H]1C[C@@H]2CNCc1cccc(C#N)c1`, the “Percent Effect” value is 34.74%.

With `Cc1nc(C2CCCNC2)cc(N(C)CCc2ccccc2)n1` (stereo not given), the “Percent Effect” value is reported as 52.76%.

`CC(C)(C)OC(=O)N1CCN(C(=O)c2cnn3c2OCCC3)CC1`: the “Percent Effect” value is listed as -73.8%.

In the case of `Cc1nc(C)n(C2CCCN(C(=O)c3cn4cccnc4n3)C2)n1` (stereo not given), the “Percent Effect” value is given as -31.26%.

For `O=C1CC(c2ccc(O)cc2)c2sc(C(=O)O)c(-c3ccccc3)c2N1` (stereo not given), the “Percent Effect” value is reported as -164.8%.

On to `CCn1cc(-c2cc(C(F)F)n3nc(CC(=O)O)nc3n2)cn1`, for which the “Percent Effect” value came to -21.51%.

Turning to `CC(C)C(=O)Nc1ccc2c(c1)ncn2CC(=O)NCCN(C)C`, the “Percent Effect” value is recorded as -104.6%.

Turning to `CN(C)CCN1CCC(CNCc2c[nH]nc2C(C)(C)C)CC1`, the “Percent Effect” value is -18.94%.

With `Cc1cc(C)nc(CN(C)c2nc(C3CCCC3)nc3c2cnn3C)c1`, the “Percent Effect” value is listed as -50.46%.

With `Nc1ccc(C(=O)N2C[C@@H]3CC[C@H](C2)N(Cc2ccccc2)C3)cn1`, the “Percent Effect” value is reported as -23.45%.

For the molecule `CC(C)(NCc1ccc(C#N)cc1)c1ccc2c(c1)OCO2`, the “Percent Effect” value was -3.807%.

In the case of `CNS(=O)(=O)CC(=O)N(Cc1c(F)cccc1Cl)C1CC1`, the “Percent Effect” value is -68.94%.

As for `CN(Cc1cc(Br)cn1C)C(=O)c1cccnc1`, the “Percent Effect” value amounted to -12.65%.

Consider `O=C(NCC1CCOC1)c1csc(-c2ccc(F)cc2)n1` (stereo not given), for which the “Percent Effect” value is reported as -133.9%.

As to `Brc1ccc(CN2CCC(NCc3ncc[nH]3)CC2)cc1`, the “Percent Effect” value worked out at 82.48%.

As for `Cc1ccc(N2CCC3(CCN(Cc4nccs4)CC3)CC2)nn1`, the “Percent Effect” value is listed as -7.428%.

For `Oc1ccc(Cl)cc1CNCc1ccccc1Cl`, the “Percent Effect” value is 75.8%.

`Cn1cc(CN2CCC3(CCN(c4cnn(C)c4)C3=O)C2)cn1.O=C(O)C(F)(F)F` (stereo not given): the “Percent Effect” value is listed as -38.46%.

As for `Cc1c(C)n(-c2ccccn2)c2nc3c(c(N)c12)CCCC3`, the “Percent Effect” value is reported as 19.64%.

Turning to `Cc1nc(C2CCCN2C(=O)CCCn2cncn2)no1` (stereo not given), the “Percent Effect” value is -14.54%.

On to `COC(=O)c1cccn1C1CCN(C(=O)c2ccc(C)cc2O)CC1`, for which the “Percent Effect” value is -37.36%.

For the molecule `Cc1cn2c(n1)C(CNCC1=Cc3cc(Cl)ccc3OC1)CCC2` (stereo not given), the “Percent Effect” value came out at 87.8%.

Consider `CCN(CC)Cc1ccc(C(=O)NC2CCc3cc(Cl)ccc32)o1` (stereo not given), for which the “Percent Effect” value was 54.73%.

Turning to `NC(=O)c1ccc(CN2C(=O)C3(CCNCC3)Nc3ccccc32)cc1`, the “Percent Effect” value is reported as -6.416%.

For the molecule `CCc1nc(C2CCCN2C(=O)CCCn2cccn2)no1` (stereo not given), the “Percent Effect” value is recorded as -167.4875%.

On to `CN(C)CC1(O)CCCN(C(=O)Cn2nc3ccccc3n2)CC1` (stereo not given), for which the “Percent Effect” value is -95.76%.

For the molecule `Cc1ccc(OCC2CCCN(c3nc(CO)cs3)C2)cc1` (stereo not given), the “Percent Effect” value is listed as -23.08%.

As for `Cc1cnc(N2C[C@H]3CCCC(N(C)Cc4ccccn4)[C@H]3C2)nc1.O=C(O)C(F)(F)F` (stereo not given in full), the “Percent Effect” value is -10.03%.

For `COc1ccc(C(C)N2CCC(CO)CC2)cc1Cl` (stereo not given), the “Percent Effect” value was -19.12%.

Consider `CCOc1ccc(CN(CCC#N)CCN2CCOCC2)cc1OC`, for which the “Percent Effect” value is -106.9%.

As to `CCc1nc(CNc2ccc(F)c(F)c2)no1`, the “Percent Effect” value was -20.9%.

Consider `Cc1nc(NC(=O)c2nn(-c3ccc(F)cc3C)cc2O)n[nH]1`, for which the “Percent Effect” value is -112%.

With `Cc1nc(C)c(C)c(N2CCC(O)(c3ccc(F)cc3)CC2)n1`, the “Percent Effect” value is -9.23%.

Turning to `COc1ccc(F)c(CN2CC(=O)N(c3ccccc3C)CC2C)c1` (stereo not given), the “Percent Effect” value worked out at 6.943%.

Turning to `O=C(N1CCCC(n2cncn2)C1)C1(c2cccc(F)c2)CCC1` (stereo not given), the “Percent Effect” value is reported as -129.3%.

For the molecule `CCOc1ccc(C(=O)N2CCCCC2Cn2nc(C)cc2C)cn1` (stereo not given), the “Percent Effect” value is given as -93.63%.

As for `CCN(CC)CCn1cnc(-c2ccccc2)c1-c1cnc(C)s1`, the “Percent Effect” value was determined as 52.89%.

With `Cc1cccc(C(C)C)c1NC(=O)NCCN(C(C)C)C(C)C`, the “Percent Effect” value is recorded as 37.4%.

For `Cc1nc(CN2CCCC(NCc3ccc4ccccc4c3)C2)no1` (stereo not given), the “Percent Effect” value is recorded as -12.45%.

Regarding `Cc1cc(N2CCC(O)(CN(C)C)C2)c2cc3c(cc2n1)OCO3` (stereo not given), the “Percent Effect” value is on record as 89.44%.

`CC(C)NC(=O)N1CC[C@@H](N(C)C)[C@@H]1Cc1ccccc1.O=C(O)C(F)(F)F`: the “Percent Effect” value is listed as 14.09%.
